A short description of experiment [1]: CCTE_Padilla_ZF_144hpf_TERATOSCORE: (Legacy) CCTE's 144 Hour Post-fertilization zebrafish Assay Teratoscore, Padilla Lab (AID 2283679; active = hit-call score of the fitted dose curve at least 0.9, where 1 is the maximum; inactive = score below 0.9;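 as to AC50: zebrafish embryos with chorions exposed by immersion from 6-8 hpf to 5 dpf with daily renewal; teratogenicity score from eye scoring of death hatching and malformations at 144 hpf; higher score means more developmental defects relative to DMSO baseline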). In short, it runs like this: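 Larvae scored by eye at 144 hpf for death, hatching and malformations after a day in clean Hanks'. Before that, daily-renewed exposure at 80 uM (0.4% DMSO, 26C) from roughly 6-8 hpf through 5 dpf, 4 embryos per chemical.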

Experiment [2] is described as follows: Tanguay_ZF_120hpf_ActivityScore_legacy: (Legacy) Oregon State University Tanguay Lab 120 Hour Post-fertilization zebrafish Assay Score for Activity (AID 2283742).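 As to AC50: dechorionated Tropical 5D wild-type zebrafish embryos held singly per well.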 The gist of the method: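 Dechorionated 5D embryos, one per well, static exposure 6–120 hpf, 28C, sealed and dark; final DMSO 0.64% (vol/vol). Brightfield binary scoring of mortality plus 18 endpoints; gain-of-signal fit versus DMSO baseline.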

Experiment [3] concerns the target Luciferin 4-monooxygenase (Photinus pyralis) (UniProt P08659). As to the kind of experiment: CCTE_Simmons_QuantiLum_inhib_2: CCTE's Firefly Luciferase Inhibition Assay, Simmons Lab (AID 2283767).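 As to AC50: potency for inhibitors that lower luciferase luminescence relative to DMSO.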 In short, it runs like this: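 First, 5 ng purified luciferase in phosphate buffer with BSA is dispensed per well. Next, test chemicals (5 nM to 87.5 uM final, 0.5% DMSO) are added and incubated 30 min at 37C in darkness. Finally, luciferin reagent is injected and luminescence read kinetically.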

A short description of experiment [4]: ACEA_AR_agonist_AUC_viability: ACEA Biosciences xCELLigence Real-Time Cell Analysis on Androgen Receptor Agonism for Viability (AID 2283775).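 As to AC50: viability read 80 hours after compound addition.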 The gist of the method:
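22Rv1 cells; impedance growth kinetics; 8-pt 1:4 dilutions from 100 uM top final, ≤0.5% DMSO; n = 2; 80 h read; AUC viability, loss-of-signal vs DMSO.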

Experiment [5] is described as follows: STM_H9_CystineISnorm_perc: Stemina devTOX quickPredict H9 human embryonic stem cell (hESC)-based Assay for Cystine (CYSS) Metabolite Biomarker, Normalized (AID 2283713; active = hit-call score of the fitted dose curve at least 0.9, where 1 is the maximum; inactive = score below 0.9). In short, it runs like this:
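Cells are held undifferentiated and treated for 72h, receiving fresh medium with compound every 24h. Cystine secreted during the final day is quantified by UPLC-HRMS against a labeled spike-in, then expressed relative to the DMSO vehicle median.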

Experiment [6] in a line: ArunA_CellTiter_hNC: Viability Assessment in the ArunA Biomedical's Oris Neural Crest (hNC) Cell Migration Assay (AID 2283752). The gist of the method:
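Seed 60,000 hNC cells per well onto Matrigel in basal growth medium containing LIF and bFGF. Incubate 16 h at 37C. Replace with test medium containing chemical for 72 h, then assess viability by CellTiter Aqueous One.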

Experiment [7] in a line: ArunA_Migration_hNP: ArunA Biomedical's Oris Neuroprogenitor (hNP) Cell Migration Assay (AID 2283754). The gist of the method:
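Readout is calcein-AM fluorescence (ex494/em517) of cells migrating into the detection zone, relative to DMSO. hNP1 cells (H9-derived) grown on Matrigel behind stoppers 16 h, then stoppers pulled and chemical applied 72 h; cytochalasin D as control.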

Experiment [8] can be described thus: ArunA_Migration_hNC: ArunA Biomedical's Oris Neural Crest (hNC) Cell Migration Assay (AID 2283755). In short, it runs like this:
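Calcein-AM fluorescence (ex494 nm/em 517 nm) in the stopper-defined detection zone quantifies migration of hNC cells after 72 h chemical exposure; 60,000 cells/well plated on Matrigel with LIF and bFGF, 16 h pre-incubation. DMSO baseline.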

Experiment [9] in a line: ArunA_NOG_NucleusCount: ArunA Biomedical's Neurite Outgrowth (NOG) Assay for Nucleus Count (AID 2283756). In short, it runs like this: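 Viable neuron count, from Hoechst nuclei passing size and intensity gates, imaged at 20x on differentiated H9-derived human neurons. Exposure lasted 48 h from seeding; activity was scored relative to DMSO.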
Read-out in experiment [10]: Cytochrome P450 (CYP24A1_1), CYP24A1 (gene 1591)
As to the kind of experiment: LTEA_HepaRG_CYP24A1_1: Life Technologies and Expression Analysis (LTEA) Assay for Cytochrome P450 (CYP24A1_1) using HepaRG (AID 2283671; active = hit-call score of the fitted dose curve at least 0.9, where 1 is the maximum; inactive = score below 0.9). To be noted: mRNA level, 48 h; actives raise or lower the signal. The gist of the method:
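Readout is CYP24A1 transcript level by qRT-PCR, normalized to three housekeeping genes, with gain or loss of signal fitted against 0.5% DMSO. Human HepaRG cells received compound for 48 h at up to 100 uM.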

Experiment [11] in a line: STM_H9_OrnCyssISnorm_ratio: Stemina devTOX quickPredict H9 human embryonic stem cell (hESC)-based Assay for Ornithine (ORN):Cystine (CYSS) Ratio (AID 2283714). The gist of the method:
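UPLC-HRMS of spent media: ORN/CYSS ratio of internal-standard-normalized percentages, DMSO (0.1%) baseline. Pluripotent H9 hESCs, 72h exposure, daily re-dosing with fresh media; last 24h media collected.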

The nature of experiment [12]: CEETOX_H295R_MTT_cell_viability: Viability Assessment in the CeeTox HT-H295R MTT Assay (AID 2283718; active = hit-call score of the fitted dose curve at least 0.9, where 1 is the maximum; inactive = score below 0.9;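 as to AC50: curve fitted both ways so AC50 may mark viability loss or gain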). The gist of the method: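 Human H295R adrenal cells, prestimulated 48 h with 10 uM forskolin, were exposed 48 h to chemicals in 0.1% DMSO. Viability was measured in the same wells by MTT (0.5 mg/ml, 4 h, 37 C), absorbance 570/650 nm, as percent of controls.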

Results filed as inconclusive are left out. The source made the active and inactive calls. The calls were made as follows, unless noted: active = hit-call score of the fitted dose curve at least 0.9, where 1 is the maximum; inconclusive = response in the unintended direction; inactive = score below 0.9.

Sequence of Luciferin 4-monooxygenase (Photinus pyralis) (P08659 whole entry, looked up): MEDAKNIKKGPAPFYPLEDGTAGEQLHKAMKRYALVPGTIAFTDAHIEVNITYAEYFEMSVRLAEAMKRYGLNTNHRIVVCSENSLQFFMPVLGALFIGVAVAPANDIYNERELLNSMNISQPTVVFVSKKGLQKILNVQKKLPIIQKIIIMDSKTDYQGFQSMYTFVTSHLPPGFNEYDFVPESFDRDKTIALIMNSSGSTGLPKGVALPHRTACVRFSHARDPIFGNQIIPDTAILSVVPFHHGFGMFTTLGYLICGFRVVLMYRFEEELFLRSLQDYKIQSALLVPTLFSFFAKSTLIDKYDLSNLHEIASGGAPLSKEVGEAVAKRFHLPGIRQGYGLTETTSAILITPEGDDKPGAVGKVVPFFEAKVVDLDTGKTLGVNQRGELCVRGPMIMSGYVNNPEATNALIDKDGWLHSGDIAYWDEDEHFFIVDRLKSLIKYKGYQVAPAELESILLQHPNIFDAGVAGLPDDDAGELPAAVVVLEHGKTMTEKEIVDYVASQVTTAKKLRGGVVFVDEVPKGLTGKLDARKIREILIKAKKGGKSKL

As to `CC(C)(C)c1cccc(C(C)(C)C)c1O`, the AC50 (in general, the concentration at which the activity in the assay is half-maximal) in experiment [1] is 97.8 µM (active). The result in experiment [2], in experiment [3] and in experiment [4] was inactive.
`CCCCCCCCCCCCc1ccccc1S(=O)(=O)O`: the concentration at half-maximal activity (AC50) in experiment [1] was 3.26 µM (active). In addition, the outcome in experiment [5], in experiment [2], in experiment [6], in [7], in [8] and in experiment [9] was inactive. The call in experiment [3] and in experiment [4] was inactive.
As for `CCCOc1sc(C(=O)N2CCC(c3cc(CN)ccc3F)CC2)c(C)c1Br`, the half-maximal activity concentration (AC50) in [1] was 57.5 µM (active). Further, the compound was classed as inactive in experiment [2].
As for `CCCCCCCCCCCCN1CCCC1=O`, the AC50 in experiment [1] was 8.11 µM (active); in [2], 45.8 µM (active); in experiment [3], 31.1 µM (active); in [4] it was 50 µM (active).
As for `C#C[C@]1(O)CC[C@H]2[C@@H]3CCC4=CC(=O)CC[C@@H]4[C@H]3CC[C@@]21C`, the compound was called inactive in experiment [10] and in [2]. For the same compound, the concentration at half-maximal activity (AC50) in experiment [1] is 16.1 µM (active); in experiment [5], 79.8 µM (active); in [11] it was 74.8 µM (active); in experiment [12], 2.31 µM (active).
Regarding `CN1CCN(c2ccccc2/C=C2\SCCN(c3ccc(Cl)c(Cl)c3)C2=O)CC1`, the concentration at half-maximal activity (AC50) is 5.38 µM (active) in [1], 7.81 µM (active) in experiment [5], 7.71 µM (active) in experiment [11] and 66.3 µM (active) in experiment [4]. In addition, the result in experiment [2] and in experiment [3] was inactive.
In the case of `CC1=C(/C=C/C(C)=C/C=C/C(C)=C/C(=O)O)C(C)(C)CCC1`, the concentration at half-maximal activity (AC50) is 0.0081 µM (active) in experiment [1]; 0.00844 µM (active) in experiment [5]; 0.00532 µM (active) in [11]; 1.21 µM (active) in experiment [12]; 0.34 µM (active) in experiment [2]. Further, the result in experiment [3] was inactive.
In the case of `c1ccc2c(c1)ccc1ccccc12`, the compound was classed as inactive in experiment [1] and in experiment [2]. Further, the AC50 in experiment [5] was 80.3 µM (active); in experiment [11], 78.7 µM (active); in [4] it was 50 µM (active).
For `O=c1c(-c2ccc(O)cc2)coc2cc(O)ccc12`, the compound was called inactive in experiment [1], in experiment [12], in [2] and in [4]. Besides, the AC50 in [3] is 8.1 µM (active).
As to `CCN(CC)CCNc1ccc(CNC=O)c2sc3ccc(OC)cc3c(=O)c12`, the concentration at half-maximal activity (AC50) in experiment [1] is 57.8 µM (active); in [5], 2.53 µM (active); in [11] it was 5.78 µM (active); in [4], 7.1 µM (active). Besides, the compound was classed as inactive in experiment [2] and in [3].
Turning to `ClC1=C(Cl)C(Cl)(Cl)C(Cl)=C1Cl`, the call in experiment [10] and in experiment [2] was inactive. Further, the figures for the concentration at half-maximal activity (AC50) in experiment [1] and in experiment [4] were 4.87 µM (active) and 74.8 µM (active), respectively.
Regarding `Cc1oc(-c2ccccc2)nc1CCOc1ccc(C[C@H](Nc2ccccc2C(=O)c2ccccc2)C(=O)O)cc1`, the values for the half-maximal activity concentration (AC50) in experiment [1], in experiment [2] and in [4] were 5.11 µM (active), 33.2 µM (active) and 14 µM (active), respectively. Besides, the compound was classed as inactive in [3].
Take `Nc1cccc2c(N)cccc12`: the AC50 is 48.9 µM (active) in [1] and 10.6 µM (active) in experiment [3]. Also, the result in experiment [5], in experiment [11], in experiment [12] and in experiment [2] was inactive.
